rCAG RNA binder = binds r(CAG) RNA repeats; r(CAG) RNA repeat, TO-PRO-1 dye displacement fluorescence; inhibition, % at 3 µM; actives 1.3% (n = 370,000); AID 651821;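 active = inhibition above the plate cutoff, the mean of all test compounds on that plate plus 3 SD, cut at about 35% in these data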;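 also: 0% = DMSO alone and 100% = 100 µM mitoxantrone as full dye displacement; higher means more dye released from RNA so lower well fluorescence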
APOBEC3G inh = blocks human APOBEC3G single-stranded DNA deamination | Q9HC16 | inhibition, % at 20 µM | actives 0.28% (n = 330,000) | recombinant A3G, ssDNA deamination FAM/TAMRA fluorescence;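 active = inhibition of at least 40% at 20 µM, with no more than 30% in the related APOBEC3A deaminase screen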;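 also: plate controls were DMSO wells with A3G for no effect and wells lacking A3G enzyme for full effect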
Target sequence (Q9HC16 whole entry, looked up): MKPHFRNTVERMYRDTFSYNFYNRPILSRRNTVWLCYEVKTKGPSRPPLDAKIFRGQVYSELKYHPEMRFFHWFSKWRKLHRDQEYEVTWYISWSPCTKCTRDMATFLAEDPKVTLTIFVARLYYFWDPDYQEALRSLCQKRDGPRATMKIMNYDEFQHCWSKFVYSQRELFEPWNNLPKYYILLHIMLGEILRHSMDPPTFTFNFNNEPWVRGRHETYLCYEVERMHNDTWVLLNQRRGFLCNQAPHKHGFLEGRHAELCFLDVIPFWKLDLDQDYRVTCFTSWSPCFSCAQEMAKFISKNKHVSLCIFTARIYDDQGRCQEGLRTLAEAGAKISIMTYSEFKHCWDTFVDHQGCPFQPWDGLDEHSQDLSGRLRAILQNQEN
APOBEC3A inh = inhibitors of human APOBEC3A DNA deaminase; P31941; recombinant A3A, FAM/TAMRA ssDNA deamination fluorescence; inhibition, % at 20 µM; actives 0.41% (n = 330,000); AID 493011;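 active = at least 40% inhibition at 20 µM here, with at most 30% in a related deaminase screen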;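 also: plate controls were A3A with DMSO for no effect and wells lacking A3A enzyme for full effect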
PHOSPHO1 inh = inhibitors of human PHOSPHO1 phosphatase; Q8TCT1; recombinant PHOSPHO1, absorbance phosphatase assay; inhibition, % at 13.3 µM; actives 1.1% (n = 290,000); AID 1565; in the data active = inhibition above about 60%
ALR inh = human ALR oxidase inhibition via reduced H2O2; P55789; actives 3.8% (n = 290,000); purified ALR, DTT oxidation, H2O2 HRP-luminol luminescence; inhibition, % (test concentration not listed);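 active = mean replicate inhibition above about 79%, with every replicate also reaching it, limit read from the data; inconclusive = only one of the two criteria met; inactive = mean below limit and not every replicate reaching it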
Target sequence (P55789 whole entry, looked up): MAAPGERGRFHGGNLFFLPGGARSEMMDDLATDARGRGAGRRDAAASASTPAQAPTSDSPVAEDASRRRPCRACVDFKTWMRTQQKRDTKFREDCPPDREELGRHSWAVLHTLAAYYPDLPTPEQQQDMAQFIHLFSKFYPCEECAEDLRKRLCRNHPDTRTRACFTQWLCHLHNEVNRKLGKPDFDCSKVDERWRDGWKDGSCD
aDG glyco up = increases alpha dystroglycan glycosylation; activation, % at 10 µM; Pro5-aDG cells, alpha-DG glycosylation AlphaScreen (IIH6); 0% Pro5, 100% B10-LARGE cell signal; actives 0.22% (n = 360,000); AID 624168;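 active = activation of at least 8% versus controls, or a plate z-score of at least 8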;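 also: Pro5 are CHO cells carrying HIG-tagged alpha-DG that lacks glycosylation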
The depositor's hits bear a star; ? = inconclusive; · = not tested or not shown. A selection: hits, their analogues and other compounds. The true share with any hit is near 5.4%.

SMILES	rCAG RNA binder	APOBEC3G inh	APOBEC3A inh	PHOSPHO1 inh	ALR inh	aDG glyco up
C[C@@H]1CN(c2ccc(N3CCNC[C@@H]3C)cc2C#N)C[C@H](C)O1	0.3	·	·	·	·	·
CN(C)c1ccc(CNc2ccc3c(c2)ncn3C(C)(C)C)cc1	-6.7	-4.8	5.7	4.7	93.1*	0.0
COc1ccc(N2C(=O)CC(Sc3nnc(-c4ccccc4)o3)C2=O)cc1 (configuration not stated)	4.5	-4.7	-1.9	56.5	41.6	-0.7
Cc1ccsc1-c1nc(CSCC(=O)N2CCN(c3ccccc3)CC2)c(C)o1	2.8	0.3	-0.8	8.6	89.2*	-0.2
O=C(CSC1=NCCS1)Nc1nc2c(s1)CCCC2	9.1	-7.0	-2.3	-1.2	98.5*	0.1
COc1cc(C2Nc3cccc4cccc(c34)N2)ccc1OC(C)=O	·	7.5	6.1	10.5	-11.2	-0.4
CCCCCCCCN1CCS(=O)(=O)N(Cc2ccc(C)cc2)C(C(=O)OC)C1 (configuration not stated)	0.3	·	·	·	·	·
CC1CCCCN1C(=O)c1ccc(CNC(=O)c2cccc(Br)c2)cc1 (configuration not stated)	-0.5	·	·	·	·	·
COC(=O)[C@]12CCCCC=C1N(CCC1=CCCCC1)C(=O)[C@H](CC(=O)NCc1cccc(C(F)(F)F)c1)C2	8.3	·	·	·	·	-0.1
CCN(CCO)c1ccc(NC(=S)Nc2cccc(S(=O)(=O)N(C)C)c2)cc1	7.6	-0.8	1.7	-2.7	98.9*	-0.3
CCC1CCCCN1CCCNC(=O)CS(=O)(=O)Cc1nc(-c2cccc(OC)c2)oc1C (configuration not stated)	0.5	-0.1	0.6	15.9	98.4*	0.0
Cc1ccc2nc(-c3cccc(N)c3)[nH]c2c1	3.0	-2.4	0.5	-4.2	98.6*	-0.1
Cc1oc(-c2ccccc2F)nc1CS(=O)CC(=O)NCc1ccccc1 (configuration not stated)	3.7	-7.4	-6.4	59.8	97.1*	0.0
NC(=O)C1CCN(c2nc(-c3ccc4c(c3)OCCO4)cs2)CC1	-7.8	-8.1	-5.7	·	98.4*	·
CCOC(=O)CNC(=O)CSc1nc2ccccc2c(=O)n1-c1ccc(Cl)cc1	-0.2	·	·	·	·	·
CC(C)c1cc(C(=O)N/N=C/c2ccco2)n[nH]1	1.2	-5.4	-3.8	-9.3	83.2*	-0.3
C=CCn1c(CNC(=O)c2cccs2)nnc1SCC(=O)c1ccc(Br)cc1	-3.9	-1.9	1.2	0.1	86.2*	0.5
CCC1(c2ccc(Cl)cc2)NC(=S)N(c2ccccc2)N1 (configuration not stated)	8.2	-3.2	-1.4	-13.9	94.5*	0.3
CCOc1ccc2c(c1)c(N=NC(N)=S)c(O)n2C	3.6	4.7	10.1	12.9	3.3	0.1
COc1cc(C=Nn2c(-c3n[nH]c4c3CCC4)n[nH]c2=S)ccc1OCc1ccccc1	27.4	·	·	·	·	·
O=C(Nc1ccc(F)cc1F)NC1CCCCCCC1	-5.0	-6.6	-3.9	61.0*	-2.7	0.3
CCN(CCCNC(=O)C1CCN(S(=O)(=O)c2cnc[nH]2)CC1)c1cccc(C)c1	1.0	-1.0	-2.6	20.7	98.8*	-0.3
COC(=O)C1CN(Cc2ccc(Cl)cc2)CCS(=O)(=O)N1Cc1cn(Cc2ccc(C)cc2)nn1 (configuration not stated)	1.7	·	·	·	·	·
CCN(CC)C(=O)c1ccc(-c2nnc(Nc3ccc(O)cc3)c3ccccc23)cc1	2.2	-5.2	-8.2	19.3	5.4	-0.1
CCCNC(=O)C1(C)CCCN(C(=O)C2(c3ccc(Cl)cc3)CCCC2)C1 (configuration not stated)	-3.3	·	·	·	·	0.2
SMILES	rCAG RNA binder	APOBEC3G inh	APOBEC3A inh	PHOSPHO1 inh	ALR inh	aDG glyco up
O=C(O)CCc1ccc(-c2cccs2)n1NC(=O)c1cccs1	1.9	-7.8	-1.5	41.8	98.9*	0.1
O=S(=O)(Nc1nc2ccccc2nc1Cl)c1cccc(C(F)(F)F)c1	41.9*	-2.1	-2.4	27.9	-13.8	0.1
Cc1ccc2nsnc2c1S(=O)(=O)N1CCOCC1	-1.6	-2.3	3.1	-11.5	98.5*	0.1
Cc1ccc(CNC(=O)CCc2nnc(Cc3ccc(-c4ccccc4)cc3)o2)o1	-0.2	-5.5	-3.1	49.9	96.8*	0.3
CC(=O)c1ccc(OCC(=O)N2CCCC(Nc3ccc(C)c(C)c3)C2)cc1 (configuration not stated)	-4.6	-5.8	2.2	19.8	84.6*	0.1
O=C(CSC1=NCCS1)NC1CCCC1	5.1	-2.0	-1.6	41.7	24.7	0.3
Nc1ccc2nc(CCCCc3nc4ccccc4[nH]3)[nH]c2c1	0.0	-0.3	-2.8	-1.3	99.6*	0.0
O=C(c1cc(C2CC2)on1)N(C1CCCCC1)C1CCOCC1	-0.2	·	·	·	·	·
CC/C(C)=N/Nc1nc(-c2cc3cccc(OC)c3oc2=O)cs1	33.8	0.3	1.0	25.4	98.5*	0.1
C=CCN1C(=O)[C@@H](CC(=O)NCc2ccccc2)[C@]2(C(=O)OCC)CCCCC/C=C/12	4.5	·	·	·	·	·
Cc1c(C)n(CC(O)CNc2ccccc2)c2ccccc12 (configuration not stated)	1.3	2.7	-1.0	32.3	98.1*	-0.1
Cc1nc2ccc(S(=O)(=O)N3CCCCC3)cc2s1	-4.1	-9.3	-0.7	27.5	-11.7	0.7
CCNc1nc(NCC)n2c(SCC(=O)Nc3ccc(NC(C)=O)cc3)nnc2n1	-1.0	9.9	10.0	·	97.5*	-0.2
CCCC(NC(=O)Cc1c(C)c2cc3c(C)c(C)oc3c(C)c2oc1=O)C(=O)N[C@@H](Cc1ccccc1)C(=O)O (some centres not stated)	16.4	·	·	7.9	-13.7	0.0
CN(C)CCCn1c2c(c(SCC(=O)Nc3nccs3)nc1=O)CCC2	2.8	-5.5	-3.1	·	98.8*	-0.3
CC(C)CNC(=O)OCc1cn(Cc2ccccc2C(F)(F)F)nn1	2.9	·	·	·	·	·
CCC(=O)Nc1nc(-c2ccc3c(c2)OCCO3)cs1	-1.6	-10.1	-5.0	-10.0	86.1*	0.2
c1ccc(Nc2nc(N3CCCC3)nc(N3CCCC3)n2)cc1	-4.4	-5.9	9.5	-9.2	-3.0	-0.3
CCOc1ccc2c(c1)n(CO)c(=S)n2CO	1.9	22.3	-4.6	55.4	99.8*	-0.1
CSc1ccc(/C=N/n2c(Cc3ccc(Br)cc3)n[nH]c2=S)cc1	20.8	-6.9	-0.9	-49.9	-16.7	0.0
CCOC(=O)C1(C)C=C(Nc2ccc(OC)cc2)C(=O)N1c1ccc(OC)cc1 (configuration not stated)	0.4	-5.0	-2.0	10.9	-5.5	-0.1
COc1cc(-c2nc3ccccn3c2NCC2CCCO2)ccc1O (configuration not stated)	-5.3	-3.2	1.7	3.0	98.7*	-0.3

Screening data deposited in PubChem BioAssay by several laboratories.
